Data published in PubChem BioAssay (NCATS).
Results filed as inconclusive are left out. The source made the active and inactive calls. Unless noted, calls come from the whole dose curve; as a rule, active = well fitted curve in the direction sought with a large enough effect; inconclusive = small, poorly fitted or top-dose-only effect, or another doubt; inactive = no such curve, though single readings can be large; an effect the other way counts as inactive or inconclusive.

What was measured:
[1] = target: Cytochrome P450 2C9 (Homo sapiens) (UniProt P11712); assay: Cytochrome P450 family 2 subfamily C member 9 (CYP2C9) small molecule antagonists: luciferase biochemical (cell-free) qHTS assay (AID 1645842; active = well fitted curve in the direction sought with a large enough effect in the repeat runs; an effect the other way counts as inactive or inconclusive; note: nearly all actives have a fitted effect of over 55% in size; note: potency is the fitted concentration of half-maximal effect)
Method in brief: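 P450-Glo CYP2C9 system: proluciferin substrate with enzyme in mix containing 0.4% BSA, 10 min at room temperature, then NADPH regeneration solution added and incubated 1 h at 37C. Detection reagent stopped reaction; luminescence read after 20 min as RLU.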

[2] = Primary qHTS for inhibitors of nuclear receptor binding SET domain protein 2 (NSD2) in an isogenic RCH-ACV NSD2 p.E1099K mutant (9B) (AID 1645876); note: nearly all actives have a fitted effect of over 70% in size; note: potency is the fitted concentration of half-maximal effect
[3] = target: N-terminal Xaa-Pro-Lys N-methyltransferase 1 (Homo sapiens) (UniProt Q9BV86); assay: Confirmatory qHTS for Inhibitors of N-terminal methyltransferase 1 (NTMT1): MTaseGlo Assay (AID 1645874);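 note: luminescence from SAH made as NTMT1 methylates SPKRIA peptide using SAM; series mostly up to about 100 µM; nearly all actives have a fitted effect of over 65% in size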
Method in brief: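 MTase-Glo luminescence measured SAH formed by 125 nM NTMT1 from 100 uM SAM and 1 uM SPKRIA peptide over 30 min at room temperature, following 15 min compound preincubation. Percent inhibition against no-enzyme and DMSO controls gave 4-parameter Hill fits.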

[4] = Primary qHTS for inhibitors of nuclear receptor binding SET domain protein 2 (NSD2) in an RCH-ACV wild type WT cells (2C) (AID 1645877); note: potency is the fitted concentration of half-maximal effect; nearly all actives have a fitted effect of over 70% in size

Cytochrome P450 2C9 (Homo sapiens), sequence (P11712 whole entry, looked up): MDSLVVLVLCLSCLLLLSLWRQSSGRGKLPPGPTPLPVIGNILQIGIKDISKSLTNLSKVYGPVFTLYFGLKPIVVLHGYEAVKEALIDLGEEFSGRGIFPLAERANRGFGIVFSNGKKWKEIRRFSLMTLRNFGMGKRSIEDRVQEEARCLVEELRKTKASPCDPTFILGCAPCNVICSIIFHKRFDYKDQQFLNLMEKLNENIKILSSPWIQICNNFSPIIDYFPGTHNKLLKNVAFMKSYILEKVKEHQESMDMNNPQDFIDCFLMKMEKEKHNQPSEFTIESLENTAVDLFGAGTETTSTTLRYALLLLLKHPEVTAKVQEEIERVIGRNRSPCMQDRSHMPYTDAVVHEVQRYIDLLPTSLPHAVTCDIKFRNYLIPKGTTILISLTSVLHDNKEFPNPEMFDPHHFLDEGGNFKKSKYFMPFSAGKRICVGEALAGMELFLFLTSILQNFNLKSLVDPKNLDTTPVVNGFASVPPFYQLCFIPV
N-terminal Xaa-Pro-Lys N-methyltransferase 1 (Homo sapiens), sequence (Q9BV86 whole entry, looked up): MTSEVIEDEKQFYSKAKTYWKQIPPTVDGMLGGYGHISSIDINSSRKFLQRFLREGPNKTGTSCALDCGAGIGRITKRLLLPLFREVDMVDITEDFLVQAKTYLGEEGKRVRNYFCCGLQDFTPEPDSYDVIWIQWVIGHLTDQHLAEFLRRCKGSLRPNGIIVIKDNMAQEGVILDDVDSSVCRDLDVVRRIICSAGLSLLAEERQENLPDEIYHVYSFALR

N#Cc1cc(-c2ccnc(Nc3ccc(N4CCOCC4)cc3)n2)ccc1OC1CCOCC1
Potency [1]: 2.13 µM (active)
Potency [2]: 1.45 µM (active)

Cc1ccc(NC(=O)N2CCN(c3nc(N)nc4sc(-c5cccnc5)nc34)CC2)cc1
Potency [1]: 3.01 µM (active)
Potency [3]: inactive
Potency [2]: 0.258 µM (active)
Potency [4]: 0.23 µM (active)

CNc1nc(NCc2ccc(NS(C)(=O)=O)cc2Cl)cc(-c2ccccn2)n1
Potency [1]: 2.68 µM (active)
Potency [2]: 11.5 µM (active)
Potency [4]: 7.28 µM (active)

CCCCc1c(-c2ccc(OC)cc2)[nH]c2nccnc12
Potency [1]: inactive
Potency [2]: 3.65 µM (active)

OC(CC1c2ccccc2-c2cncn21)C1CCCCC1 (stereo unspecified)
Potency [1]: 2.68 µM (active)
Potency [2]: 23 µM (active)

CC(C)[C@@H](c1ccc(C(F)(F)F)cc1CN(Cc1cc(C(F)(F)F)cc(C(F)(F)F)c1)c1nnn(C)n1)N1CCC(C(=O)O)CC1
Potency [1]: 15.1 µM (active)
Potency [2]: 25.8 µM (active)

CC(C)NC(=O)COc1cccc(-c2nc(Nc3ccc4[nH]ncc4c3)c3ccccc3n2)c1
Potency [1]: 0.19 µM (active)
Potency [2]: 7.42 µM (active)

CCO[C@H]1CN(C2CCC(O)(c3ccc4c(c3)OCO4)CC2)C[C@@H]1NC(=O)CNC(=O)c1cccc(C(F)(F)F)c1 (stereo partly specified)
Potency [1]: 12 µM (active)
Potency [2]: inactive

CCCCC1CCN(CCCN2C(=O)CCc3ccccc32)CC1
Potency [1]: inactive
Potency [2]: 20.5 µM (active)
Potency [4]: 11.5 µM (active)

C[C@@H](N[C@H]1CCCC[C@@H]1NC(=O)c1ccc(Cl)cc1)c1cccc2ccccc12
Potency [1]: 12 µM (active)
Potency [2]: 14.5 µM (active)
Potency [4]: 9.16 µM (active)

Nc1cccc(CNC(=O)c2ccc(Oc3ccc(OCc4cccc(F)c4)cc3)nc2)c1
Potency [1]: 9.52 µM (active)
Potency [2]: 11.5 µM (active)

COC(=O)c1cc(Br)cnc1N1CCC(NC2CCCCC2)C(O)C1 (stereo unspecified)
Potency [1]: inactive
Potency [2]: inactive

Cc1c(NC(=O)c2cc3c(s2)CCCC3)cccc1-c1cn(C)c(=O)c(Nc2ccc(C3C(=O)N(C)CCN3C)cc2)n1 (stereo unspecified)
Potency [1]: 1.2 µM (active)
Potency [2]: 12.9 µM (active)

CCCc1cc(C)n(C)c(=O)c1CN(C)C(=O)c1cc(-c2ccc(N3CCN(C(C)C)CC3)nc2)cc2c1cnn2C(C)C
Potency [1]: 0.601 µM (active)
Potency [2]: inactive

COc1cc(-c2cn(C3CCc4c(F)cccc4N(CC(F)(F)F)C3=O)nn2)ccc1-n1cnc(C)c1 (stereo unspecified)
Potency [1]: 12 µM (active)
Potency [2]: 18.3 µM (active)

O=C(NCCCn1ccnc1)c1cc(-c2ccco2)on1
Potency [1]: 9.52 µM (active)
Potency [2]: 14.5 µM (active)
Potency [4]: 10.3 µM (active)

CCCCCCOC(=O)/N=C(\N)c1ccc(NCc2nc3cc(C(=O)N(CCC(=O)OCC)c4ccccn4)ccc3n2C)cc1
Potency [1]: inactive
Potency [2]: 20.5 µM (active)
Potency [4]: 16.3 µM (active)
